TDP1 cell CPT = growth inhibition of DT40 Tdp1-/-;hTDP1 cells with camptothecin (screen for TDP1 inhibitors); chicken DT40 Tdp1-/-;hTDP1 cells + 20 nM CPT, ATP luminescence, 48 h; Potency, µM (titrated, usually from 46.2 µM), without a hit: top-dose activity change, negative = growth inhibition, usual class: inhibitors; 420,000 compounds, 12% hits; AID 686979; note: potency is the fitted concentration of half-maximal effect; nearly all actives have a fitted effect of over 55% in size
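Cell growth measured by CellTiter-Glo luminescence after a minimum 48 h, 37 C compound exposure with 20 nM CPT in Tdp1-knockout DT40 cells stably expressing hTDP1, seeded 400/well; qHTS titration format.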
Six1-Eya2 inh = inhibitors of human Six1/Eya2 interaction. activity change, % (no concentration beside the values). AlphaScreen GST-Six1/His-Eya2 binding, biochemical; active compounds read low. 360,000 compounds, 0.56% hits. Q15475+O00167; in the data active = activity change below about -65%; inconclusive = mostly about -30% to -63%
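GST-Six1 + His-Eya2 (5X stock: 250/500 nM); Tris pH 8.0, 300 mM NaCl, 0.05% BSA, 0.02% Tween 20; GSH donor/Ni acceptor beads; 1 h 37 °C dark; AlphaScreen readout.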
DT40 TDP1 no CPT = qHTS for Inhibitors of human tyrosyl-DNA phosphodiesterase 1 (TDP1): qHTS in cells in absence of CPT; DT40 Tdp1-/- hTDP1 cells, no CPT, ATP luminescence, 48 h; Potency, µM (top dose mostly 46.2 µM), for inactives: top-dose activity change, negative = growth inhibition, most hits filed as inhibitors; 420,000 compounds, 15% hits; note: potency is the fitted concentration of half-maximal effect; nearly all actives have a fitted effect of over 55% in size
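No-CPT arm: Tdp1-/-;hTDP1 DT40 cells (400/well) plus compounds, incubated ≥48 hr at 37 °C. Readout CellTiter-Glo luminescence.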
CtBP-E1A blk = inhibitors of CtBP/E1A interaction; AlphaScreen GST-E1A/His-CtBP binding, 1536-well; active compounds read low; activity change, % (test concentration not listed); 340,000 compounds, 0.49% hits; AID 651724; in the data active = activity change below about -65%; inconclusive = mostly about -30% to -63%
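In 5 uL wells, 23 nL compound meets equimolar GST-E1A and His-CtBP (5X stock 125 nM each) for 2 h, 37 °C. Beads (5X, 50 ug/mL) then 1 h, 37 °C, dark.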
IL-1B inflam inh = inhibitors of inflammasome signaling (IL-1 beta secretion); THP-1 LPS/ATP IL-1B secretion, AlphaLISA, 16 h; active compounds read low; activity change, % at 57.5 µM; 360,000 compounds, 4.7% hits; AID 743279; in the data active = activity change below about -50%; inconclusive = mostly about -30% to -49%
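Secreted IL-1B measured by AlphaLISA bead assay after 16 h compound exposure of THP-1 cells; compounds (final up to 57.5 uM) added 1 h before LPS (250 ng/mL) and ATP (1.25 mM) stimulation; lower signal means less secretion.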
TDP1 block = blocks human tyrosyl-DNA phosphodiesterase 1; AID 485290; Q9NUW8; Potency, µM (top dose mostly 130 µM), for the others: at the top dose activity change, negative = inhibition, hits mostly inhibitors; recombinant TDP1, AlphaScreen DNA substrate cleavage; 350,000 compounds, 0.28% hits; note: potency is the fitted concentration of half-maximal effect; nearly all actives have a fitted effect of over 40% in size
Target sequence (Q9NUW8 whole entry, looked up): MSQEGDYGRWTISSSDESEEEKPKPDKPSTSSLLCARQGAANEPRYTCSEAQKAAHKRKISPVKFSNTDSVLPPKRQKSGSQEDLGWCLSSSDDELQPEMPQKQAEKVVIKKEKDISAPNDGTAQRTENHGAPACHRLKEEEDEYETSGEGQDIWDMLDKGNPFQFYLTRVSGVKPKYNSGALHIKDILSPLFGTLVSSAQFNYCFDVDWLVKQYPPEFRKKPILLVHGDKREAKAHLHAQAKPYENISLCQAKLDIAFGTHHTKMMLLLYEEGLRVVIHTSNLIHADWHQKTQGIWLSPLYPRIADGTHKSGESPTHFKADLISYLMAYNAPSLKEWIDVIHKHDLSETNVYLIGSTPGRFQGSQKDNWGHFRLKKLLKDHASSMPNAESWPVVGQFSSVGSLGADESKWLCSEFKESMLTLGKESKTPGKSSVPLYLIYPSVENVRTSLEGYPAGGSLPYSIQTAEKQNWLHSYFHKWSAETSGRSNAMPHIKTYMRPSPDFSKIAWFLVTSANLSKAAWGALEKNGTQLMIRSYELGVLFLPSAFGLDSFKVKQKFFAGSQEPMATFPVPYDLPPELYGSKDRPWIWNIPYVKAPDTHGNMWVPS
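Recombinant human Tdp1 (E. coli-expressed, 1 nM final) preincubated with compounds 15 min at room temperature, then 5'-biotin/3'-phosphotyrosine-FITC DNA substrate (15 nM final) added for 5 min. AlphaScreen beads (10 ug/ml final) added 10 min; cleavage lowers signal.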
Active calls of the source: *; i = inactive; ? = inconclusive; nt = no result shown; [ ] = another dose, or the depositor's remark. Compounds with a hit are over-represented: about 18% of the library has one in this group of screens. Unless noted, calls come from the whole dose curve; as a rule, active = well fitted curve in the direction sought with a large enough effect; inconclusive = small, poorly fitted or top-dose-only effect, or another doubt; inactive = no such curve, though single readings can be large; an effect the other way counts as inactive or inconclusive. % is set by controls: 0 for no effect and ±100 for the full control effect.

SMILES	TDP1 cell CPT	Six1-Eya2 inh	DT40 TDP1 no CPT	CtBP-E1A blk	IL-1B inflam inh	TDP1 block
CCOC(=O)c1cnc2ccc(C(=O)OC)cc2c1Nc1cccc(C(=O)O)c1	20.3%	9.5	10.2%	-4.2	40.4	2.3%
Cc1cnc(CNc2ncnc3ccc(-c4ccccc4C)cc23)cn1	16.4µM*	nt	?	nt	nt	nt
Cc1ccc(Oc2nc3c(C)cccn3c(=O)c2/C=C(\C#N)C(N)=O)cc1	?	-5.3	13µM*	7.4	?	-2.5%
Cc1cc(C)cc(NC(=O)Nc2cccnc2)c1	?	-8.1	0.7%	-4.9	-20.2	nt
COc1ccc(NC(=O)COC(=O)c2cccc(S(=O)(=O)N(C)C)c2)cc1	1.9%	1.3	9.7%	13.9	5.5	-2.5%
COC(=O)c1ccc(NC(=O)c2nc(S(=O)(=O)Cc3cccc(C)c3)ncc2Cl)cc1	0.581µM*	-9.7	0.517µM*	-6.8	-102.8*	0.0%
CC(NC(=O)CSc1n[nH]c(-c2ccccc2)n1)c1nc2ccccc2n1C (stereo unspecified)	0.5%	nt	-4.7%	nt	nt	5.4%
O=C(CCc1nc2ccccc2c(=O)[nH]1)NNC(=O)COc1cccc(F)c1	?	-6.3	-9.2%	nt	14.1	-0.3%
CN(C)S(=O)(=O)c1cccc(COC(=O)CN2CCCCCC2=O)c1	2.6%	5.6	-6.2%	3.3	41.1	-3.7%
CCN(CC)CCN(Cc1cc2ccc(C)cc2[nH]c1=O)C(=O)NC1CCCCC1	-4.7%	-0.7	-9.3%	-4.3	?	5.1%
COc1ccc(CCNC(=O)c2ccnc(C(C)(C)C)c2)cc1OC	4.0%	-0.7	?	nt	17.2	nt
COc1ccc(C(=O)N2CCC3(CCN(Cc4cc(C(F)(F)F)cc(C(F)(F)F)c4)CC3)CC2)cc1	23.1µM*	nt	?	nt	nt	nt
CC(=O)c1cccc(-n2c(=O)c3c4c(sc3n(Cc3cccc(C)c3)c2=O)CN(C(C)=O)CC4)c1	16.4µM*	nt	14.6µM*	nt	nt	-4.9%
CC1(C(=O)Nc2cccc(OC(F)(F)F)c2)Cc2c(-c3ccc4c(c3)OCO4)ccnc2O1 (stereo unspecified)	20.6µM*	-7.7	?	-0.9	89.5	nt
CN(C(=O)COC(=O)c1ccc(=O)n(Cc2ccccc2)n1)c1ccccc1	14.6µM*	-0.6	18.4µM*	nt	12.9	-5.1%
CCN(CC)C(=O)C1CCCN(Cc2nc(-c3cccs3)no2)C1 (stereo unspecified)	6.1%	2.1	-25.6%	8.2	28.9	0.0%
CS(=O)(=O)c1cccc(C(=O)OCCCC(=O)c2ccccc2)c1	-2.4%	2.1	?	nt	21.4	-0.2%
CC(C)(C)NC(=O)CSc1nncn1NCc1cccc2ccccc12	-13.9%	1.6	-15.9%	-0.3	-8.4	3.3%
O=C(COC(=O)c1ccc(F)cc1F)NC1CC1	12.0%	4.4	0.8%	-1.8	-6.3	5.9%
COc1ccc(C(=O)N2CCCC(c3nc(-c4ccc(OC)c(OC)c4)no3)C2)c(OC)c1 (stereo unspecified)	?	6.6	?	3.9	0.0	1.0%
CC(CCc1ccccc1)NC(=O)C(=O)NCCO (stereo unspecified)	5.5%	5.3	-4.2%	3.7	8.2	-4.0%
Cc1ccc(CSc2nc3ccsc3c(=O)n2Cc2ccccn2)cc1	?	-0.8	16.4µM*	-2.9	?	0.0%
COc1cc(CC(=O)OCC(=O)Nc2ccc([N+](=O)[O-])cc2)cc(OC)c1OC	5.6%	-20.7	-7.0%	14.3	44.2	-5.1%
CC(C)(C)NC(=S)N1CCC2CC1c1c(Cl)cccc12 (stereo unspecified)	-4.8%	2.5	?	-2.2	0.2	nt
Cc1oc(-c2ccc(C(=O)NCc3ccc(N(C)C)cc3)cc2)nc1COc1ccccc1	2.7%	nt	-26.1%	nt	nt	5.6%
SMILES	TDP1 cell CPT	Six1-Eya2 inh	DT40 TDP1 no CPT	CtBP-E1A blk	IL-1B inflam inh	TDP1 block
N#C/C(=C\c1c(Cl)cccc1Cl)c1nn(-c2ccccc2)c(-n2cccc2)c1C#N	25.9µM*	-9.5	20.6µM*	-11.3	-28.6	2.5%
CCOC(=O)N1CCN(C(=O)c2ccc(-n3c(C)ccc3C)cc2)CC1	?	-10.1	14.6µM*	3.8	?	2.7%
CSc1ccc(CCNC(=O)c2cc3cc4cc(C)ccc4nc3s2)cc1	?	nt	?	nt	nt	1.8%
Cc1ccc2nc(-c3ccccc3O)c(Nc3ccccc3C)n2c1	-25.3%	nt	-19.8%	nt	nt	0.0%[12.3 µM]
CC(=O)Nc1cccc(-c2cc(NC(C)=O)c3ncc(-c4ccc(F)cc4)n3c2)c1	?	-11.2	14.6µM*	-6.6	22.4	nt
Oc1ccc2ccccc2c1N=Nc1ccccc1F	2.9%	-87.9*	?	?	1.5	nt
Cn1nnnc1Sc1ncnc2scc(-c3ccccc3)c12	14.6µM*	-3.1	16.4µM*	3.1	-104.1*	4.7%
Cc1noc(C)c1C(=O)N1CCC2(CCN(Cc3ccncc3)CC2)CC1	-12.2%	nt	-14.5%	nt	nt	nt
COc1ccc(C(=O)Cn2nnc(-c3ccccc3NC(=O)C3CCCCC3)n2)cc1	23.1µM*	-0.2	?	0.7	18.8	4.5%
Brc1ccc(-c2noc(C3CCCCC3)n2)cc1	-12.5%	-1.8	-14.9%	13.0	10.4	0.0%
CCOc1cc(CNCc2ccccc2)ccc1OCc1ccc(Cl)cc1	23.1µM*	4.4	5.8µM*	6.3	-93.9*	nt
CCn1cc(CNCc2cn[nH]c2-c2cc3ccccc3o2)cn1	18.4µM*	-3.4	23.1µM*	2.0	7.8	5.4%
CN(C)S(=O)(=O)n1cc(/C=C(\NC(=O)c2ccccc2)C(=O)NCCN2CCOCC2)c2ccccc21	-19.2%	-1.4	-13.1%	0.0	7.9	-1.2%
COc1ccc(-c2cc(C(F)(F)F)nc(SCC(=O)NCc3ccc(OC)c(OC)c3)n2)cc1	23.1µM*	nt	?	nt	nt	4.2%
CCOC(=O)C1=CCC2C(=O)N(C)C(=O)C12 (stereo unspecified)	3.5%	2.6	1.7%	0.1	21.8	nt
CCOc1ccccc1NC(=S)N(Cc1cc2ccc(C)cc2[nH]c1=O)CC1CCCN1CC (stereo unspecified)	20.6µM*	-13.7	25.9µM*	-9.3	-21.8	-2.7%
NS(=O)(=O)c1ccc(CCNC(=O)COC(=O)CC(c2ccccc2)c2ccccc2)cc1	?	-1.3	?	2.4	11.5	-1.8%

Source: PubChem BioAssay
